About 8,800 targets were measured; listed, in parts, are those with a hit and a random draw of the rest. About 0.5% of all pairs of compound and target were hits.
What was measured:
Experiment in all cases: log2 fold change, soluble protein after heating vs DMSO (PISA); higher = thermal stabilisation; K562 lysate, 10 uM; active = over 0.2 and 3.5 SD of the protein, either way, in both replicates (recomputed)
[1] = compound: C1=CC=C(C=C1)[C@H](COC2=CC3=C(C=C2)NC(=O)N3)NC(=O)C4=CC=CN(C4=O)CC5=CC(=C(C=C5)F)F
Outline: (§1)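 Soluble protein was defined as the supernatant remaining after 21,000xg for 90 min, following pooling of heated aliquots and adjustment to 0.5% NP-40 at 4°C. Before that, crude K562 extract at 1 mg/mL protein in PBS pH 7.4 with 1 mM MgCl2 was treated with 10 μM compound for 30 min and heated for 3 min across 48°C-58°C. Quantification used TMTpro 16plex LC-MS/MS with channel sums equalised, and values are log-two fold changes in thermal stability relative to solvent controls from duplicates.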

[2] = compound: CC1=C(SC2=C1C(=N[C@H](C3=NN=C(N32)C)CC(=O)N)C4=CC=C(C=C4)Cl)C
Outline: as §1

[3] = compound: CC1=C2C(=CC=C1)N=C(N(C2=O)C3=CC=CC=C3C)CN4C=NC5=C(N=CN=C54)N
Outline: as §1

[4] = compound: Cc1sc2c(c1C)C(c1ccc(Cl)cc1)=N[C@@H](CC(=O)OC(C)(C)C)c1nnc(C)n1-2
Outline: as §1

[5] = compound: c1ccc([C@@H]2C[C@H]2NC2CCNCC2)cc1
Outline: as §1

Measured: log2 fold change

STK39 (UniProt Q9UEW8)
inactive: [1] 0.011 | [2] -0.056 | [3] 0.049 | [4] 0 | [5] 0.078

SNCA (UniProt P37840)
inactive: [1] 0.211 | [2] 0 | [3] -0.009 | [4] 0.211 | [5] -0.077

TAOK2 (UniProt Q9UL54)
Chain of UniProt Q9UL54 (Q9UL54 whole entry, looked up): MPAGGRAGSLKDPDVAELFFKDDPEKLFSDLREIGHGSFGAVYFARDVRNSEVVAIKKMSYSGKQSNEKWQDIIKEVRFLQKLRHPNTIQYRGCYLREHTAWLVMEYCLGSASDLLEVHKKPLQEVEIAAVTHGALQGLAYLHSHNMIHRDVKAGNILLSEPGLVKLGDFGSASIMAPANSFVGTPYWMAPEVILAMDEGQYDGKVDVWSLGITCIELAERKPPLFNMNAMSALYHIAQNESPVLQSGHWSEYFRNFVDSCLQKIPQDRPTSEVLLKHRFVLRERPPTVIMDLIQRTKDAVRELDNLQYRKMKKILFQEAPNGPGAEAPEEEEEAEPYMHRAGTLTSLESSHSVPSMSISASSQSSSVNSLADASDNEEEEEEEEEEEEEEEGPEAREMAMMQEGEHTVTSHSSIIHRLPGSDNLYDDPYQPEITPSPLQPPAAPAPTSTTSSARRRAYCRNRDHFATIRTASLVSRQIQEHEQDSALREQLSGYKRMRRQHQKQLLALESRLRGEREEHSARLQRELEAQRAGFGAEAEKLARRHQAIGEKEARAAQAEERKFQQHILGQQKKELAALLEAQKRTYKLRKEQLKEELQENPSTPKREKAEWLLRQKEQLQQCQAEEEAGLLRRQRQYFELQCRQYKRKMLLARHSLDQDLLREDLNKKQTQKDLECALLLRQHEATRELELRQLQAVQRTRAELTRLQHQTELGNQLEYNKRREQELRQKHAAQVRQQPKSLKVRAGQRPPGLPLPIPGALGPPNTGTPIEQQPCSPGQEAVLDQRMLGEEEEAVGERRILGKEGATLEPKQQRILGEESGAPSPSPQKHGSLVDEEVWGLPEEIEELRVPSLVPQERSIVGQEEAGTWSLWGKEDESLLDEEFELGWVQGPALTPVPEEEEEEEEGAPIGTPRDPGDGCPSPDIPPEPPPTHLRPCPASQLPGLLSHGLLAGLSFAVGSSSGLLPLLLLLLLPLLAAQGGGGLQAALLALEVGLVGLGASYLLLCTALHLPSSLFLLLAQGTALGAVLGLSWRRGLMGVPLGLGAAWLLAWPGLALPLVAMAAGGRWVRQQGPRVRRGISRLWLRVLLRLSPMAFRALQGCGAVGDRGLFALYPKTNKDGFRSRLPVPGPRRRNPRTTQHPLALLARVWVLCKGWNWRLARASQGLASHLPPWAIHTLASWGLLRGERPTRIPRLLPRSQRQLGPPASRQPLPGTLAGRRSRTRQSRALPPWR
inactive: [1] -0.033 | [2] 0.118 | [3] -0.001 | [4] 0.242 | [5] -0.105

SRRT (UniProt Q9BXP5)
inactive: [1] -0.003 | [2] 0.02 | [3] -0.002 | [4] 0.021 | [5] 0.068

SSBP3 (UniProt Q9BWW4)
inactive: [1] -0.113 | [2] -0.031 | [3] 0.062 | [4] -0.06 | [5] -0.005

SLU7 (UniProt O95391)
inactive: [1] -0.015 | [2] 0.041 | [3] 0.045 | [4] -0.028 | [5] -0.16

SLC7A5 (UniProt Q01650)
inactive: [1] 0.019 | [2] -0.027 | [3] 0.003 | [4] -0.061 | [5] -0.231

SLC39A11 (UniProt Q8N1S5)
inactive: [1] 0.022 | [2] -0.041 | [3] 0.063 | [4] 0.186 | [5] 0.036

SLC25A17 (UniProt O43808)
inactive: [1] -0.014 | [2] 0.007 | [3] -0.024 | [4] -0.096 | [5] -0.163

SMIM8 (UniProt Q96KF7)
Chain of UniProt Q96KF7 (Q96KF7 whole entry, looked up): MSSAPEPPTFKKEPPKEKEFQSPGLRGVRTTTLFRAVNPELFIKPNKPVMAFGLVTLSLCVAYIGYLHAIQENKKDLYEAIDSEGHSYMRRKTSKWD
inactive: [1] 0.061 | [2] 0.044 | [3] 0.004 | [4] 0.047 | [5] -0.157

SYK (UniProt P43405)
inactive: [1] -0.016 | [2] 0.06 | [3] 0.135 | [4] 0.008 | [5] -0.052

SFR1 isoform 2 (UniProt Q86XK3)
inactive: [1] -0.035 | [2] -0.005 | [3] -0.01 | [4] 0 | [5] 0.072

SLC25A38 (UniProt Q96DW6)
Chain of UniProt Q96DW6 (Q96DW6 whole entry, looked up): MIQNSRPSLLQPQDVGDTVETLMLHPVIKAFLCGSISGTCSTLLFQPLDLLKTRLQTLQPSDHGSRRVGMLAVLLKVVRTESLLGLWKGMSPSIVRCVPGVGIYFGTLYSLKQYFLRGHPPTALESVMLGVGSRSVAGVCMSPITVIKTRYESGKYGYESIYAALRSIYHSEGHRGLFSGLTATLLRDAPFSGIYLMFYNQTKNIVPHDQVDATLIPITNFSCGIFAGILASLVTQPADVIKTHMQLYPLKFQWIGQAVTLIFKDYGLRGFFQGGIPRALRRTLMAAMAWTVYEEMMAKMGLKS
inactive: [1] 0.099 | [2] 0 | [3] 0.013 | [4] -0.323 | [5] -0.047

TAF6L (UniProt Q9Y6J9)
Chain of UniProt Q9Y6J9 (Q9Y6J9 whole entry, looked up): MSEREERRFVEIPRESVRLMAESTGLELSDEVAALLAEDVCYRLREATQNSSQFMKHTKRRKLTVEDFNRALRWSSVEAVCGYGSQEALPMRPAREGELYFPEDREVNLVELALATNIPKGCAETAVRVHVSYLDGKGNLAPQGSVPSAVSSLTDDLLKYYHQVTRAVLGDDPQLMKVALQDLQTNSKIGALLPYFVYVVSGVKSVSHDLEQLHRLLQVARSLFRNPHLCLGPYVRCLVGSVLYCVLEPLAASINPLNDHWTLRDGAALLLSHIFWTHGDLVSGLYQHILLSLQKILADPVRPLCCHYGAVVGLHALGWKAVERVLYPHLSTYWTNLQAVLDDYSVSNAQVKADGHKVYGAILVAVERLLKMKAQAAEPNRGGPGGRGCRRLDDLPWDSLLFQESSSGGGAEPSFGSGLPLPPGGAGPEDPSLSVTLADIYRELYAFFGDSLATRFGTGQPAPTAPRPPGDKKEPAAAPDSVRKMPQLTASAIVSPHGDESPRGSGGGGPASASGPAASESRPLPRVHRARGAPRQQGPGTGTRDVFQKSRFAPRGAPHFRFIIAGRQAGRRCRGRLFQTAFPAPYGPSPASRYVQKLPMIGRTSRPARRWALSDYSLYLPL
inactive: [1] 0.011 | [2] -0.027 | [3] -0.094 | [4] -0.02 | [5] 0.061

STK25 (UniProt O00506)
inactive: [1] -0.05 | [2] 0.035 | [3] -0.062 | [4] 0.053 | [5] -0.048

SRP54 (UniProt P61011)
inactive: [1] 0.023 | [2] 0.001 | [3] 0.03 | [4] 0.06 | [5] 0.049

SLC19A1 (UniProt P41440)
Chain of UniProt P41440 (P41440 whole entry, looked up): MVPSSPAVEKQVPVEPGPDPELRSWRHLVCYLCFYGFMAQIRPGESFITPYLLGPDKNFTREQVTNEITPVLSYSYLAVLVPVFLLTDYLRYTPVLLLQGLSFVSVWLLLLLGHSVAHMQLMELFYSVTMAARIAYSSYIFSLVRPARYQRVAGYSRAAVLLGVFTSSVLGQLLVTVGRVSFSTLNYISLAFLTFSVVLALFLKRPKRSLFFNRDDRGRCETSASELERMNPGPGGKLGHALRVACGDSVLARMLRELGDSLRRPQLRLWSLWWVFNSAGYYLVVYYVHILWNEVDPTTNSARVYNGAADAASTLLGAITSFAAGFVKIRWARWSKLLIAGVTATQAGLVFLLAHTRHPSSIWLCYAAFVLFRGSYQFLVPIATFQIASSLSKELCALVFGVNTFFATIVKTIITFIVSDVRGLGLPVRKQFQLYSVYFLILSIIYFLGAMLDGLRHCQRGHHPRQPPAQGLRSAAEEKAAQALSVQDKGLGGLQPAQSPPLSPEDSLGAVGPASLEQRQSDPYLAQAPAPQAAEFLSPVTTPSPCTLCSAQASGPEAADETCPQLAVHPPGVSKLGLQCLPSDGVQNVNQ
inactive: [1] 0.017 | [2] -0.022 | [3] -0.056 | [4] -0.12 | [5] -0.176

SND1 (UniProt Q7KZF4)
Chain of UniProt Q7KZF4 (Q7KZF4 whole entry, looked up): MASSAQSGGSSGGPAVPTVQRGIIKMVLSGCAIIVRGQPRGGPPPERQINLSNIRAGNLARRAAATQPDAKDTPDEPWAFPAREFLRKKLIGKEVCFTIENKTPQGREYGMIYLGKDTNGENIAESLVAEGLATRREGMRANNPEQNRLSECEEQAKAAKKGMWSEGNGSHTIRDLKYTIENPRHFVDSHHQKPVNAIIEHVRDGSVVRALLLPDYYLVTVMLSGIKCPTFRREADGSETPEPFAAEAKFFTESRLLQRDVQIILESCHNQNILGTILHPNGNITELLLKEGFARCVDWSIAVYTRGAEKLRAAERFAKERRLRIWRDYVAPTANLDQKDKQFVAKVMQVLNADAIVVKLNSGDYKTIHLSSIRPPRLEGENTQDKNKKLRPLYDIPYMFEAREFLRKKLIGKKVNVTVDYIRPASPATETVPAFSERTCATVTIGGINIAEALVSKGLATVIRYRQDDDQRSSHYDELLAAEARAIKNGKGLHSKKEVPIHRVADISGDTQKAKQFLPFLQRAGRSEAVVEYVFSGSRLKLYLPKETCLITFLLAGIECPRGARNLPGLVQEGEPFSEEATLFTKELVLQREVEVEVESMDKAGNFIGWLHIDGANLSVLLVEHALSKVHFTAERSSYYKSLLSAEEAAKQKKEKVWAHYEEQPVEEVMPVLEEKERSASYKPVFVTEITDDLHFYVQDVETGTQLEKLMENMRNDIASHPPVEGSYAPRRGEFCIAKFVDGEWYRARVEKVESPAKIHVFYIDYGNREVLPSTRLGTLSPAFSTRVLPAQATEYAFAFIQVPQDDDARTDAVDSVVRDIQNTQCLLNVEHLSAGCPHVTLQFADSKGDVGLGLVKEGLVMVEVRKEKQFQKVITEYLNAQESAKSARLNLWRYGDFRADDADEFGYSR
inactive: [1] -0.008 | [2] 0.021 | [3] 0.022 | [4] 0.037 | [5] 0.041

SKA1 (UniProt Q96BD8)
Chain of UniProt Q96BD8 (Q96BD8 whole entry, looked up): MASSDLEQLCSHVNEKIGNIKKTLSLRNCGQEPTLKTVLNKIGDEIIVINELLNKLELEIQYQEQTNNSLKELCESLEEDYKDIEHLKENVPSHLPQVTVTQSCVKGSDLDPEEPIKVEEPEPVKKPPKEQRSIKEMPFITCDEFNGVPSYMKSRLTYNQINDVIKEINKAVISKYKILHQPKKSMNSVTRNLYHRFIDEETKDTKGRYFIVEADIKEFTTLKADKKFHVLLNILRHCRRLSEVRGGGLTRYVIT
inactive: [1] -0.03 | [2] 0.005 | [3] 0.025 | [4] -0.018 | [5] 0.018

SH3BGRL2 (UniProt Q9UJC5)
Chain of UniProt Q9UJC5 (Q9UJC5 whole entry, looked up): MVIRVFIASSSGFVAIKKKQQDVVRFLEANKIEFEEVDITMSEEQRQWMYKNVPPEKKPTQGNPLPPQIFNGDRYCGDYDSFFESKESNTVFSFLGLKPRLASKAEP
inactive: [1] 0.048 | [2] 0.085 | [3] -0.027 | [4] -0.001 | [5] 0.083

SNRPF (UniProt P62306)
Chain of UniProt P62306 (P62306 whole entry, looked up): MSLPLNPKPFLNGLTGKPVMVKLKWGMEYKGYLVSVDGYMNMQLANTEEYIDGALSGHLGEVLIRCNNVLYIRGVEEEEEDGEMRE
inactive: [1] 0.04 | [2] -0.084 | [3] -0.12 | [4] -0.103 | [5] -0.206

STK26 (UniProt Q9P289)
inactive: [1] -0.015 | [2] -0.015 | [3] 0.008 | [4] -0.015 | [5] 0.02

SHC1 isoform 6 (UniProt P29353)
Chain of UniProt P29353 (P29353 whole entry, looked up): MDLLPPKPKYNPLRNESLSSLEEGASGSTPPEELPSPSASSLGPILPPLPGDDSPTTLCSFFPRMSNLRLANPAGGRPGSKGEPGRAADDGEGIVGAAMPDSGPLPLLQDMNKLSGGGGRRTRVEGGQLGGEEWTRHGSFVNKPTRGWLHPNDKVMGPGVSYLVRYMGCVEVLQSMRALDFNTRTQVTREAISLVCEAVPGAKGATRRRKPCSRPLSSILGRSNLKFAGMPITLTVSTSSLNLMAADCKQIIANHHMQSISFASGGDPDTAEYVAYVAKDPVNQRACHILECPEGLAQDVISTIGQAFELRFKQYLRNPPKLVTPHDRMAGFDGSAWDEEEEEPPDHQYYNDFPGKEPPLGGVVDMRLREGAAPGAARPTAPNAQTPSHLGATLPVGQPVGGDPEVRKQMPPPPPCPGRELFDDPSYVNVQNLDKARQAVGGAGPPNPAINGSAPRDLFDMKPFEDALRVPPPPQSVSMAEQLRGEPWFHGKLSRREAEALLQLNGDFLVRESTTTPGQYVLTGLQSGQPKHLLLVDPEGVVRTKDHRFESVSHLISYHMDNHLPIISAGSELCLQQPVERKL
inactive: [1] 0.019 | [2] 0.006 | [3] 0.056 | [4] 0.087 | [5] 0.25

SKA2 (UniProt Q8WVK7)
Chain of UniProt Q8WVK7 (Q8WVK7 whole entry, looked up): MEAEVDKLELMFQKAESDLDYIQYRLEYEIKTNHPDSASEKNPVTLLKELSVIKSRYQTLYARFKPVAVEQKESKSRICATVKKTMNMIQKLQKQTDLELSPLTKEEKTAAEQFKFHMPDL
inactive: [1] -0.013 | [2] -0.038 | [3] 0.031 | [4] -0.004 | [5] 0.033

SSB (UniProt P05455)
inactive: [1] -0.004 | [2] 0.015 | [3] -0.009 | [4] 0.012 | [5] 0.068
